ADAM17 inh: inhibitors of human ADAM17. P78536. recombinant ADAM17, EDANS/DABCYL FRET peptide cleavage. inhibition, % at 6.95 µM. 370,000 tested, 0.83% active. AID 720648;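 active = inhibition above the mean of compounds lying between control limits plus 3 SD, set per campaign, cut at about 8.5% in these data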;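 also: 0% = DMSO-only wells as the low control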
sPLA2-III inh: Blocks human group III sPLA2 activity | 370,000 tested, 0.56% active | QFRET BODIPY PC-A2 liposome hydrolysis, fluorescence | Q9NZ20 | inhibition, % at 12.2 µM;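 active = inhibition above mean plus 3 SD of compounds lying within the high and low control bounds, cut at about 19% in these data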;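 also: 0% = median of test compound wells and 100% = no enzyme DMSO wells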
Target sequence (Q9NZ20 whole entry, looked up): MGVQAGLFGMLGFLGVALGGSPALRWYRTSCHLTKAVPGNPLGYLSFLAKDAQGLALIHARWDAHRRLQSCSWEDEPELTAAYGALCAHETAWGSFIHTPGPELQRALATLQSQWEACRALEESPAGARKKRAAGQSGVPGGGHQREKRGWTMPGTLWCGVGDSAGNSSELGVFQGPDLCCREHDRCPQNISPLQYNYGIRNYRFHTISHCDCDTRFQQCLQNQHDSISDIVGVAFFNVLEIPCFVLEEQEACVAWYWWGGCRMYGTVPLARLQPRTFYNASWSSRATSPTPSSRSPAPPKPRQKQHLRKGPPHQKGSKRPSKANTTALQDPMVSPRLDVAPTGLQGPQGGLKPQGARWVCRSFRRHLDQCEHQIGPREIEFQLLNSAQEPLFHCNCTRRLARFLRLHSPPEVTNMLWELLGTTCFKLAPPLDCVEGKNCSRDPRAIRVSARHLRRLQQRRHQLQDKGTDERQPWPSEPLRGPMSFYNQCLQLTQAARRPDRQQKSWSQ
proKLK7 act: activates the human kallikrein-7 zymogen. P49862. purified proKLK7, EDANS-DABCYL substrate fluorescence; 100% is mature enzyme control, 0% vehicle. activation, % at 7 µM. 370,000 tested, 0.9% active. AID 652039;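 active = activation above the mean of all tested compounds plus 3 SD, computed per campaign excluding outliers beyond control limits, cut at about 13% in these data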
CendR NRP1 mod: modulators of CendR peptide binding to human neuropilin-1; 360,000 tested, 0.85% active; FAM-RPARPAR peptide binding to NRP-1, fluorescence polarization; O14786; inhibition, % at 25 µM; AID 602438;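 active = inhibition or corrected inhibition above about 18%, plus a signal ratio from 0.5 to 1.5, limit read from the data, passing the limit was not always enough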
ADAM10 inh: inhibits human ADAM10; recombinant ADAM10, EDANS/DABCYL FRET peptide cleavage, 3 h; 370,000 tested, 0.62% active; inhibition, % at 7 µM;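 active = inhibition above a per-campaign cutoff equal to the mean of compounds falling between control-based bounds plus 3 SD, cut at about 20% in these data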;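 also: 0% = DMSO wells while the 100% control is not disclosed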
sPLA2 confirm: human GIII-sPLA2 inhibition, confirmation; recombinant hGIII-sPLA2, BODIPY PC-A2 QFRET fluorescence; inhibition, % at 12.2 µM; 2,000 tested, 34% active; shares compounds with sPLA2-III inh;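 active = mean inhibition across triplicates above the hit cutoff set in the earlier primary screen, cut at about 19% in these data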;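 also: 0% = enzyme with DMSO and 100% = DMSO wells lacking enzyme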
535nm interf: counter-screen for HGIII-sPLA2 inhibitors: 535nm fluorescence interference; shares compounds with sPLA2-III inh; BODIPY FL product fluorescence interference, QFRET; inhibition, % at 12.2 µM; 2,000 tested, 8.5% active; AID 743282;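 active = average inhibition above the solvent-only control mean plus 3 SD, cut at about 6% in these data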;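 also: 0% = DMSO with substrate plus product and 100% = DMSO with substrate alone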
535nm interf DR: interferes with 535nm fluorescence in dose response counter-screen; IC50, µM; 240 tested, under 10 active; shares compounds with sPLA2-III inh; BODIPY FL product fluorescence interference, cell-free;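 active = IC50 at or below 10 µM; inactive = IC50 above 10 µM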
An asterisk follows results filed as active; i = inactive; / = no result given. Hits are enriched below; roughly 3.4% of the tested compounds scored in any of these assays.

SMILES | ADAM17 inh | sPLA2-III inh | proKLK7 act | CendR NRP1 mod | ADAM10 inh | sPLA2 confirm | 535nm interf | others
CCOC(=O)N1CCN(C(=O)C[C@@H]2C(=O)N(CCc3ccc(Cl)cc3)/C3=C/CCCCC[C@@]32C(=O)OCC)CC1 | -0.3 | -1.5 | 0.2 | / | -6.6 | / | /
Cc1ccc(S(=O)(=O)Nc2cc(C(=O)O)ccc2N2CCC(C)CC2)cc1C | -3.5 | 0.3 | 0.4 | / | -7.2 | / | /
O=C(Nc1ccc(Cl)cc1Cl)NC1CCN(S(=O)(=O)c2ccc(F)cc2)CC1 | -3.1 | 20.8* | -0.2 | 12.0 | -4.6 | -26.4 | -2.9
COC(=O)[C@]12C[C@H](CC(=O)NCc3ccccc3)C(=O)N(Cc3ccco3)C1=C[C@H](C(C)(C)C)O[C@@H]2C | 2.6 | -8.4 | 0.1 | / | 2.5 | / | /
Cc1ccc(OCCOc2c(Cl)cc(Cl)cc2Cl)c([N+](=O)[O-])n1 | 3.3 | -2.5 | / | / | 6.2 | / | /
CC(C)Cn1cnc2c1c(=O)n(CC(=O)O)c(=O)n2Cc1ccccc1 | -2.1 | -0.2 | -0.2 | -3.8 | -5.0 | / | /
N#Cc1c(C(F)(F)F)cc(-c2ccco2)nc1SCc1ccccn1 | -81.5 | 19.7* | 0.5 | -23.8 | -221.6 | 6.3 | -10.6
CC(=O)C(C(C)=O)C1(O)C(=O)c2ccccc2C1=O | -3.3 | 22.2* | 1.2 | 7.3 | 0.4 | -5.3 | -3.6
O=C(Nc1nccs1)c1cc2sccc2n1Cc1ccc(F)cc1 | -5.0 | 3.2 | -0.7 | 3.1 | -11.1 | / | /
O=S(=O)(c1ccccc1)N1CCc2ccccc2C1 | -1.1 | -3.5 | -0.1 | 1.9 | -0.5 | / | /
COC(=O)C1CN(C2CCCC2)CCS(=O)(=O)N1Cc1ccc(C)cc1 (centres undefined) | -2.5 | 1.0 | 0.5 | / | -1.6 | / | /
Cc1ccc2nc3sc(C(=O)N4CCN(C)CC4)cc3cc2c1 | -19.7 | 3.8 | / | / | -57.7 | / | /
COc1cc(/C=C/C(=O)OCC(=O)Nc2ccc3c(c2)OCO3)ccc1O | -8.6 | -8.8 | -0.6 | -4.5 | -45.7 | / | /
CNC(=S)N/N=C/c1cc(Br)cc(Br)c1O | -44.2 | 44.0* | -7.3 | -3.9 | -128.0 | 51.3* | 4.8 | 535nm interf DR=>122
CCc1ccc(-c2cc(C(=O)NCc3ccccn3)c3ccccc3n2)cc1 | -176.9 | -13.9 | -1.0 | -5.0 | i | / | /
COc1ccc(CNC(=O)COC(=O)CCCOc2ccc(Cl)cc2Cl)cc1 | 2.9 | -8.4 | 0.3 | 23.7 | 10.0 | / | /
COc1ccc(Cc2noc(-c3ccc([N+](=O)[O-])cc3)n2)cc1OC | -4.6 | 21.4* | 0.2 | 2.7 | 0.7 | 0.9 | -7.4
Cc1ccc2cc(C#N)c(SCC(=O)N3CCCc4ccccc43)nc2c1C | -3.5 | 19.6* | -0.1 | 23.5* | -8.4 | -2.7 | -4.3
COC(=O)c1c(NC(=S)Nc2cc(OC)c(Cl)cc2OC)sc2c1CCCCC2 | 0.1 | 25.2* | 0.1 | 16.5 | 8.5 | 26.4* | 11.3*
O=c1c2cc3cc(Cl)ccc3nc2ncn1Cc1ccc(Oc2ccccc2)cc1 | -4.4 | -0.5 | -0.2 | / | -4.8 | / | /
CN1C(=O)N(C)c2cccc3cccc1c23 | -2.1 | 1.8 | 0.1 | 12.0 | -2.2 | / | /
N/C(=N\OC(=O)COc1ccc(Br)cc1)c1ccncc1 | -3.9 | 20.2* | -0.4 | 4.2 | -11.3 | -1.2 | -9.7
NC(=O)c1c(N)[nH]c(C(=O)c2ccccc2)c1-c1cccc2ccccc12 | -1.8 | -1.1 | / | / | -6.3 | / | /
CCn1nc(C(=O)OCC(=O)NC(C)C)c2ccccc2c1=O | -1.0 | 0.0 | -0.1 | -1.7 | -1.2 | / | /
CC(C)c1onc(C(=O)N(C)Cc2ccccc2)c1[N+](=O)[O-] | 4.0 | 21.7* | -0.2 | 5.8 | -12.1 | -4.5 | 1.2
N#C/C(C(N)=O)=c1/ccc2c(c1)N1C3=C(CCCC3)CC3CCCCC31N=2 (centres undefined) | -0.2 | 26.4* | 0.1 | / | 0.0 | 44.8* | 1.1 | 535nm interf DR=>122
COc1ccccc1NC(=S)NNC(=O)c1nn(C)c(C)c1Cl | -2.8 | 33.8* | -0.6 | -4.7 | 7.8 | 45.6* | 1.2 | 535nm interf DR=>122
COC(=O)[C@]12C[C@H](CC(=O)N3CCC(c4ccccc4)CC3)C(=O)N(Cc3ccccc3)C1=C[C@H](C(C)(C)C)O[C@@H]2C | -0.9 | -7.3 | 0.3 | / | 3.2 | / | /

Screens as filed in PubChem.
